# Measured values from PubChem BioAssay (EPA / NIEHS).
# Values joined by “and” are separate entries in the source; they are usually repeats but may differ in a detail not shown here. Equal values may be shown once. Results filed as inconclusive are left out. Active and inactive are the calls of the source. The calls were made as follows, unless noted: active = hit-call score of the fitted dose curve at least 0.9, where 1 is the maximum; inactive = score below 0.9.
# Tests used:
# [1] = read-out: TIMP metallopeptidase inhibitor 2 (TIMP2), TIMP2 (gene 7077); assay: BSK_hDFCGF_TIMP2: BioMAP Diversity Plus: hDFCGF Assay for TIMP metallopeptidase inhibitor 2 (TIMP2) Biomarker Activity (AID 2284289); details: primary human foreskin fibroblasts
# Procedure, shortened: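 Primary human foreskin fibroblasts in the hDFCGF system, dosed for 24 h; TIMP-2 level measured by ELISA, fitted in the positive direction against DMSO; cytotoxicity checked in parallel by sulforhodamine B total protein staining.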
# [2] = read-out: Thrombomodulin, THBD (gene 7056); assay: BSK_LPS_Thrombomodulin: BioMAP Diversity Plus: LPS Assay for Thrombomodulin Biomarker Activity (AID 2284296); details: primary human HUVEC with PBMC
# Procedure, shortened: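 Thrombomodulin on the surface of LPS-activated endothelial/PBMC co-cultures was quantified by ELISA at 24 hours post-dosing, with DMSO as baseline. Parallel SRB total-protein staining flagged overt cytotoxicity.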
# CD69, CD69 (gene 969) = assay: BSK_LPS_CD69: BioMAP Diversity Plus: LPS Assay for CD69 Biomarker Activity (AID 2284303); details: primary human HUVEC with PBMC
# Procedure, shortened: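 CD69 surface levels were read by ELISA after 24 h chemical treatment of an LPS-stimulated HUVEC plus PBMC co-culture; positive-direction fit against DMSO vehicle.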
# DIO1 (gene 1733) = assay: CCTE_GLTED_hDIO1: CCTE's human Deiodinase 1 (DIO1) Inhibition Assay, Great Lakes Toxicology and Ecology Division (GLTED) Lab (AID 2283987; active = hit-call score of the fitted dose curve at least 0.9, where 1 is the maximum;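 also: isolated human DIO1 enzyme in a cell-free setup rather than cells; enzyme activity read as free iodide liberated from substrate via Sandell-Kolthoff colorimetry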)
# Procedure, shortened: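 Inhibition read as reduced iodide release: after 3 h of human DIO1 with chemical, free iodide is quantified colorimetrically (Sandell-Kolthoff cerium/arsenic reaction). Triplicate plates, DMSO baseline.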
# DIO2 (gene 1734) = assay: CCTE_GLTED_hDIO2: CCTE's human Deiodinase 2 (DIO2) Inhibition Assay, Great Lakes Toxicology and Ecology Division (GLTED) Lab (AID 2284050; active = hit-call score of the fitted dose curve at least 0.9, where 1 is the maximum)
# Procedure, shortened: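 Inhibition is judged by reduced iodide release: uninhibited human DIO2 frees iodide from substrate over 3 h, measured afterward by Sandell-Kolthoff colorimetry. Iodinated chemicals or nitrite, iron and thiocyanate may interfere.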
# DIO3 (gene 1735) = assay: CCTE_GLTED_hDIO3: CCTE's human Deiodinase 3 (DIO3) Inhibition Assay, Great Lakes Toxicology and Ecology Division (GLTED) Lab (AID 2284055; active = hit-call score of the fitted dose curve at least 0.9, where 1 is the maximum;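 also: potency is for inhibition seen as loss of released iodide signal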)
# Procedure, shortened: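 Human type 3 deiodinase, expressed via adenovirus system, was exposed to test chemicals for 3 hours in a cell-free format. Released iodide was then determined spectrophotometrically by Sandell-Kolthoff; plates ran in triplicate.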
# IYD (gene 389434) = assay: CCTE_GLTED_hIYD: CCTE's human Iodotyrosine Deiodinase (xIYD) Inhibition Assay, Great Lakes Toxicology and Ecology Division (GLTED) Lab (AID 2284317; active = hit-call score of the fitted dose curve at least 0.9, where 1 is the maximum;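 also: cell-free human IYD enzyme made in baculovirus insect cells; iodide freed from monoiodotyrosine measured by cerium arsenite color change at 420 nm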)
# Procedure, shortened: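 Deiodination of MIT by insect-cell-produced human IYD is measured after a 3 h incubation with test chemical. Free iodide passes through a Dowex column and accelerates Sandell-Kolthoff Ce4+ reduction, read at 420 nm; run in triplicate.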
# [3] = CCTE_Shafer_MEA_dev_bursting_electrodes_number: CCTE's Neural Network Formation Assay for Number of Bursting Electrodes, Shafer Lab (AID 2284043; active = hit-call score of the fitted dose curve at least 0.9, where 1 is the maximum)
# Procedure, shortened: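 Rat cortical primary neurons, 48-well MEA, 16 electrodes/well; dosing DIV 0–12, re-dosed with full media change DIV 5, 9. Recordings DIV 5/7/9/12, AxIS adaptive spike detector; bursting electrode = ≥1 burst/2 min. AUC across days; loss of signal vs DMSO.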
# [4] = TAMU_PeakParms_SingleDonor1434_Chronotropy: Texas A&M University (TAMU) 1.5-hr Human Induced Pluripotent Stem Cell (iPSC)-derived Cardiomyocytes Calcium (Ca+2) Flux Assay for Cardiotoxicity: Chronotropy (changes in peak frequency) (AID 2284217); details: actives raise or lower the signal
# Procedure, shortened: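 Using fluorescent Ca2+ flux, average beats per second are measured in human iPSC-derived cardiomyocytes treated 90 min (0.5% DMSO vehicle, 0.2–100 uM). Non-beating data points are removed; activity is modeled in both directions relative to DMSO controls.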
# [5] = TAMU_PeakParms_SingleDonor1434_QT: Texas A&M University (TAMU) 1.5-hr Human Induced Pluripotent Stem Cell (iPSC)-derived Cardiomyocytes Calcium (Ca+2) Flux Assay for Cardiotoxicity: QT (decay-rise ratio) (AID 2284235; active = hit-call score of the fitted dose curve at least 0.9, where 1 is the maximum)
# Procedure, shortened: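 Decay/rise ratio of calcium-flux fluorescence scored after 90 min exposure (37C) of donor 1434 iPSC cardiomyocytes to 0.2–100 uM (0.5% DMSO). Beat-cessation and severe-notch points removed; POD is EC05, a 5% rise over DMSO.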
# [6] = TOX21_PR_BLA_Followup_Agonist_viability: Viability Assessment in the Tox21 HEK293 Progesterone Receptor (PR) Agonism Beta-lactamase Follow-Up Assay (AID 2283935; active = hit-call score of the fitted dose curve at least 0.9, where 1 is the maximum;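 also: signal loss means lower viability so actives are cytotoxic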)
# Procedure, shortened: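 Cells were plated in medium with 2% charcoal-stripped FBS and rested 6 hr. Compounds in DMSO were then added for 16 hr at 37C, followed by the FRET substrate step and CellTiter-Glo luminescence after 30 min.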
# [7] = TOX21_PR_LUC_Followup_Antagonist_viability: Viability Assessment in the Tox21 HEK293 Progesterone Receptor (PR) Antagonism Luciferase Follow-Up Assay (AID 2283940; active = hit-call score of the fitted dose curve at least 0.9, where 1 is the maximum)
# Procedure, shortened: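 HEK293-PR-A-luc, 3,000 cells/well; 5 h at 37C/0% CO2; compound pin transfer; 16 h incubation; CellTiter-Glo ATP luminescence, signal loss = cytotoxicity.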
# [8] = TOX21_PR_LUC_Followup_Agonist_viability: Viability Assessment in the Tox21 HEK293 Progesterone Receptor (PR) Agonism Luciferase Follow-Up Assay (AID 2283941; active = hit-call score of the fitted dose curve at least 0.9, where 1 is the maximum;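 also: loss of signal means cytotoxicity so actives lower viability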)
# Procedure, shortened: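 Multiplexed viability endpoint of the PR agonist luciferase follow-up: HEK293-PR-A-luc cells treated 16 h at 37C, with viability scored as decrease in CellTiter-Glo ATP signal.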
# [9] = IUF_NPC1a_proliferation_area_72hr: Leibniz Research Institute for Environmental Medicine (IUF) 72-hour Neural Progenitor Cell Proliferation Area Assay (NPC1a) (AID 2284208)
# Procedure, shortened: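 Proliferation read as increase in sphere area by phase-contrast imaging over 72 h continuous compound exposure (no renewal) of hNPC spheres grown with EGF/FGF at 37C, 5% CO2. Growth-factor withdrawal served as positive control; DMSO as baseline.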
# [10] = IUF_NPC1_viability_72hr: Viability Assessment at 72 hours in the Leibniz Research Institute for Environmental Medicine (IUF) Neural Progenitor Cell Proliferation Assay (NPC1) (AID 2284209)
# Procedure, shortened: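 Spheres of primary human neural progenitors were plated singly in proliferation medium and treated for 72 h. Mitochondrial reduction of resazurin was then measured by fluorescence and analysed against DMSO controls.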
# [11] = IUF_NPC2c_oligodendrocyte_migration_120hr: Leibniz Research Institute for Environmental Medicine (IUF) 120-hour Neural Progenitor Cell Migration Assay for Oligodendrocyte Migration (NPC2c) (AID 2284297);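 also: O4-positive oligodendrocyte migration distance divided by radial glia migration distance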
# Procedure, shortened: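 Exposure runs 5 days from differentiation onset at 37C, seven concentrations plus solvent control, DMSO at most 0.1%, applied to primary hNPC spheres on laminin. After fixation, O4 immunostaining gives oligodendrocyte distance from the sphere core, relative to radial glia migration.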
# [12] = IUF_NPC2a_radial_glia_migration_120hr: Leibniz Research Institute for Environmental Medicine (IUF) 120-hour Neural Progenitor Cell Migration Assay for Radial Glia Migration (NPC2a) (AID 2284298)
# Procedure, shortened: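 Migration distance in um, sphere core edge to migration-area edge, derived by nuclei-density algorithm from Hoechst images after 120 h compound exposure. Primary hNPC spheres differentiated on poly-D-lysine/laminin in N2 medium, 37C; medium half-replaced day 3.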
# [13] = IUF_NPC2a_radial_glia_migration_72hr: Leibniz Research Institute for Environmental Medicine (IUF) 72-hour Neural Progenitor Cell Migration Assay for Radial Glia Migration (NPC2a) (AID 2284299)
# Procedure, shortened: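 Single 0.3 mm neurospheres were plated per well in N2 differentiation medium and exposed from the start of differentiation. After 72 hours, brightfield images were taken and radial glia migration from the sphere core edge was measured manually in four directions, averaged per well.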
# [14] = IUF_NPC2b_neuronal_migration_120hr: Leibniz Research Institute for Environmental Medicine (IUF) 120-hour Neural Progenitor Cell Migration Assay for Neuron Migration (NPC2b) (AID 2284300)
# Procedure, shortened: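 TUBB3-positive neurons are imaged after 120 h of differentiation, and their mean distance from the sphere edge is normalised to radial glia migration. Single 0.3 mm fetal hNPC spheres on poly-D-lysine/laminin received 7 compound concentrations, ≤0.1% DMSO, refreshed at day 3.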
# [15] = IUF_NPC3_neuronal_differentiation_120hr: Leibniz Research Institute for Environmental Medicine (IUF) 120-hour Neuronal Differentiation Assay (NPC3) (AID 2284301)
# Procedure, shortened: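 hNPC spheres, PDL/laminin, DMEM/F12 3:1 + 1% N2, 37C, 5% CO2; 7 concentrations + solvent control, 5 d exposure, half-change day 3. Fix 120 h; TUBB3/Hoechst ICC, CNN neuron calling; % neurons vs nuclei, DMSO-normalized.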
smiles,measurement,setting,value
Oc1ccc(C2(c3ccc(O)cc3)c3ccccc3-c3ccccc32)cc1,AC50,[1],1.41 µM (active) and 1.34 µM (active)
same,AC50,[2],5.13 µM (active) and 5.21 µM (active)
same,AC50,"CD69, CD69 (gene 969)",14.3 µM (active) and 13.1 µM (active)
CCCCCCCCCCCCCCCC[N+](C)(C)C,AC50,DIO1 (gene 1733),13.5 µM (active)
same,AC50,DIO2 (gene 1734),19.8 µM (active)
same,AC50,DIO3 (gene 1735),1.56 µM (active)
same,AC50,IYD (gene 389434),38.7 µM (active)
CC1CCCC1.[C-]#[O+].[C-]#[O+].[C-]#[O+].[Mn],outcome,[3],inactive
same,AC50,[4],50 µM (active)
same,AC50,[5],9.92 µM (active)
N#Cc1cc(I)c(O)c(I)c1,outcome,[6],inactive
same,outcome,[7],inactive
same,outcome,[8],inactive
Cc1ccc(OP(=O)(Oc2ccc(C)cc2)Oc2ccc(C)cc2)cc1 (tested in a mixture with another compound),outcome,[3],inactive
same,outcome,[9],inactive
same,outcome,[10],inactive
same,outcome,[4],inactive
same,outcome,[5],inactive
same,outcome,[11],inactive
same,outcome,[12],inactive
same,outcome,[13],inactive
same,outcome,[14],inactive
same,outcome,[15],inactive
COc1ccc(CO)cc1,outcome,[1],inactive
same,outcome,[2],inactive
same,outcome,"CD69, CD69 (gene 969)",inactive
CNC(=N[N+](=O)[O-])NCC1CCOC1 (stereo not given),outcome,[9],inactive
same,outcome,[10],inactive
same,outcome,[11],inactive
same,outcome,[12],inactive
same,outcome,[13],inactive
same,outcome,[14],inactive
same,outcome,[15],inactive
C=CC(=O)OCC(CC)CCCC (stereo not given),AC50,DIO1 (gene 1733),19.4 µM (active)
same,AC50,DIO2 (gene 1734),23.8 µM (active)
same,AC50,DIO3 (gene 1735),47 µM (active)
O=[N+]([O-])O,outcome,[1],inactive
same,outcome,[2],inactive
same,outcome,"CD69, CD69 (gene 969)",inactive
CCC1CCC(=O)O1 (stereo not given),outcome,IYD (gene 389434),inactive
CC(C)CCCCCCCOP(=O)(Oc1ccccc1)Oc1ccccc1,outcome,[3],inactive
same,outcome,[9],inactive
same,outcome,[10],inactive
same,outcome,[4],inactive
same,outcome,[5],inactive
same,outcome,[11],inactive
same,outcome,[12],inactive
same,outcome,[13],inactive
same,outcome,[14],inactive
same,outcome,[15],inactive
CC(C)(c1cc(Cl)c(O)c(Cl)c1)c1cc(Cl)c(O)c(Cl)c1,outcome,[6],inactive
same,outcome,[7],inactive
same,outcome,[8],inactive
same,AC50,DIO1 (gene 1733),73.9 µM (active)
same,AC50,DIO2 (gene 1734),94.3 µM (active)
same,AC50,DIO3 (gene 1735),41.8 µM (active)
same,AC50,IYD (gene 389434),100 µM (active)
C[C@]12CC[C@H]3[C@@H](CC[C@@]45O[C@@H]4C(O)=C(C#N)C[C@]35C)[C@@H]1CC[C@@H]2O,outcome,[6],inactive
same,outcome,[7],inactive
same,outcome,[8],inactive
